IMPase Li cell: membrane-permeable IMPase blocker, potentiated with lithium; Potency, µM (highest dose often 59.4 µM), for inactives: at the highest dose activity, negative = IMPase inhibition, most hits filed as inhibitors; CHO-M1 cells, IP1 TR-FRET (IP-One), carbachol + lithium; AID 1457; 210,000 compounds, 0.35% hits;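 note: IP1 builds up when IMPase is blocked and the TR-FRET signal falls; potency is the fitted concentration of half-maximal effect; plate controls were basal vehicle for no effect and high inhibitor control for full effect; nearly all actives have a fitted effect of over 50% in size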
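CHO-M1, 2000 cells/well, 16–30 h culture; cpd + low Li+, 30 min 37C; lysis with d2-IP1/Eu-anti-IP1 Ab, 10 min RT; TR-FRET 665/620 ratio and 620 channel; AC50 via Hill.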
IMPase inh: cell-permeable inhibitors of inositol monophosphatase (IMPase) | CHO-M1 cells, IP1 accumulation, HTRF TR-FRET ratio | inhibition (IP1 accumulation), % at 46.1 µM | 120,000 tested, under 10 active | AID 901; active = well fitted curve in the direction sought with a large enough effect in the signal ratio, not every such curve was filed as active; inconclusive = small, poorly fitted or top-dose-only effect, or a change in a side signal; inactive = no such curve, though single readings can be large or run the other way; the % refers to the signal ratio;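 note: cells stimulated with carbachol in lithium chloride buffer; plate controls were DMSO basal wells for no effect and reference inhibitor wells for full effect; higher means more IMPase inhibition seen as more IP1 and lower FRET ratio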
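In this qHTS, compounds (final up to 46 uM) act on CHO-M1 cells that are then activated through the M1 receptor with carbachol, in pH 7.4 buffer containing 50 mM LiCl, for 30 min. IP1 accumulation is quantified by the IP-One immunoassay.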
NPSR antag: antagonists of human neuropeptide S receptor cAMP signaling | Q6W5P4 | CHO-NPSR cells, cAMP TR-FRET, antagonist mode | Potency, µM (series often up to 38.3 µM), inactives show at the top dose activity change, negative = inhibition, most hits filed as inhibitors | 220,000 compounds, 1% hits | AID 1461; note: potency is the fitted concentration of half-maximal effect; nearly all actives have a fitted effect of over 50% in size
Target sequence (Q6W5P4 whole entry, looked up): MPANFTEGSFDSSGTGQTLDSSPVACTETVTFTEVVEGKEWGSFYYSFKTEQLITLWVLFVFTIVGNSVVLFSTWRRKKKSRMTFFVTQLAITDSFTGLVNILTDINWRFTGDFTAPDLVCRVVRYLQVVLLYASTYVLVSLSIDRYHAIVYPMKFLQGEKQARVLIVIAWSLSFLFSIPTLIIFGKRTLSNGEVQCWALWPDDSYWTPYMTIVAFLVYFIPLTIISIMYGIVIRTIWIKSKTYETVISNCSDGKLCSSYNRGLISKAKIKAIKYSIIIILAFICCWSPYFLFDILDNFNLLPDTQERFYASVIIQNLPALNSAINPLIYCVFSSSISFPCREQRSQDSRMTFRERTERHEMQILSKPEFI
ALOX12 inhib: 12-hLO (ALOX12) enzyme inhibition. P18054. purified 12-hLO, xylenol orange hydroperoxide absorbance. Potency, µM (doses to about 57.1 µM), without a hit: top-dose activity change, negative = inhibition, most hits filed as inhibitors. 150,000 compounds, 0.12% hits. AID 1452; note: potency is the fitted concentration of half-maximal effect; nearly all actives have a fitted effect of over 55% in size
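Purified human 12hLO (150 nM), preincubated 15 min with compound, then 40 uM arachidonic acid for 30 min, room temperature, Hepes pH 7.0 with 0.01% Triton X-100. Hydroperoxide detected by ferrous iron/xylenol orange; 573/405 nm absorbance ratio gives reaction progress.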
ALDH1A1 block: inhibitors of human aldehyde dehydrogenase 1A1. 220,000 compounds, 7.3% hits. Potency, µM (series often up to 75.3 µM), inactives show at the highest dose activity, negative = inhibition, usual class: inhibitors. P00352. Purified ALDH1A1, NADH fluorescence, propionaldehyde substrate. AID 1030; active = well fitted inhibition curve with a large enough effect, not every such curve was filed as active; inconclusive = small, poorly fitted or top-dose-only effect, or another doubt; inactive = no such curve, though single readings can be large or run the other way;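 note: potency is the fitted concentration of half-maximal effect; plate controls were no enzyme wells and a reference inhibitor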
HPGD inh: blocks human HPGD enzyme activity. purified HPGD, NADH fluorescence kinetic, PGE2 substrate. 150,000 compounds, 4.3% hits. P15428. Potency, µM, inactives show at the highest dose activity change, negative = inhibition, actives largely listed as inhibitors; active = well fitted inhibition curve with a large enough effect, not every such curve was filed as active; inconclusive = small, poorly fitted or top-dose-only effect, or another doubt; inactive = no such curve, though single readings can be large or run the other way; note: potency is the fitted concentration of half-maximal effect
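20 nM HPGD preincubated 15 min at room temperature with compound in 50 mM Tris-HCl pH 8, 0.01% Tween 20. Started with 1 mM NAD+ and 30 uM prostaglandin E2; NADH fluorescence (360/450 nm) read 5 times over 30-s intervals, last minus first.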
Starred values were filed as active, the others as inactive; ? = inconclusive; . = no result shown; [ ] = another dose, or the depositor's remark. Most compounds without a hit are left out; they make up all but 8.9% or so of the library. Unless noted, calls come from the whole dose curve; as a rule, active = well fitted curve in the direction sought with a large enough effect; inconclusive = small, poorly fitted or top-dose-only effect, or another doubt; inactive = no such curve, though single readings can be large; an effect the other way counts as inactive or inconclusive. Unless noted, % is set by controls: 0 for no effect and ±100 for the full control effect.

SMILES	IMPase Li cell	IMPase inh	NPSR antag	ALOX12 inhib	ALDH1A1 block	HPGD inh
COc1ccc(N2C(=O)/C(=C/C=C/c3ccccc3[N+](=O)[O-])C(=O)NC2=S)cc1	4%	.	10µM*	.	8.9µM*	.
Clc1ccc(N2CCN(Cc3ccccc3Cl)CC2)cc1	19%[38.3 µM]	-5	-17%[46.1 µM]	-7%	?	-9%
Cn1c(O)c(C(=Nc2ccc(F)cc2)c2ccccc2Cl)c(=O)n(C)c1=O	.	.	31%	.	.	.
COc1ccc(NC(=O)c2c(C)nn(Cc3ccccc3Cl)c2Cl)cc1Cl	7%	6	6%	3%	6%	-8%
O=[N+]([O-])c1ccc(N2CCNCC2)cc1NCc1ccco1	25%	.	1%	-4%	28µM*	-19%
CCNc1nc(Cl)nc(NC(C)C)n1	5%	.	19%	-3%	-5%	-9%
COC(=O)C(O)(c1ccc(NC(=S)NC(=O)c2ccc(Cl)cc2Cl)c(C)c1)C(F)(F)F (stereo unspecified)	10%	.	-31%	?	?	?
Cc1ccc(N2C(=O)NC(=O)/C(=C\c3ccsc3)C2=O)cc1C	9%	-11	-5%	-2%	-7%	32µM*
O=C(CNC(=O)c1ccccc1Cl)Nc1ccc(Br)cc1C(=O)c1ccccc1	16%	2	-24%	-2%	-5%	28µM*
CCN(CC)C(=O)c1ccc(NC(=O)c2cccc(F)c2)cc1	4%[38.3 µM]	2	-3%[46.1 µM]	-6%	1%	14µM*
CC(=NCCCN1CCOCC1)c1c(O)n(-c2ccccc2C)c(=O)[nH]c1=O	3%[38.3 µM]	2	-5%[46.1 µM]	3%	14µM*	-8%
C[C@@H]1CC[C@H]2[C@@H](C)C(=O)O[C@@H]3OC4(C)CC[C@@H]1[C@]32OO4	-1%	.	.	-6%[0.00818 µM]	25µM*	-8%
CC(=O)Nc1ccc(OC(=O)N(C)c2ccccc2)cc1	25%[38.3 µM]	-13	10%[46.1 µM]	-6%	6%	-4%
COc1cc(N)c(Cl)cc1C(=O)NC1CN2CCC1CC2 (stereo unspecified)	.	.	4%	.	.	.
COC(=O)C1=Nc2ccccc2/C1=C\c1c(O)n(C)c(=O)n(C)c1=O	.	.	-2%	.	.	.
CCN(CC)C(=O)c1c(C)[nH]c(=S)c(C#N)c1-c1ccco1	-2%	.	11%	.	7.1µM*	.
Cc1ccc(-n2c(-c3nn(C)c(C)c3Cl)n[nH]c2=S)cc1	?	?	15%[46.1 µM]	-5%	32µM*	28µM*
CN1C(=O)NC(=O)C2(Cc3ccccc3N3CCOCC32)C1=O (stereo unspecified)	-5%[38.3 µM]	-6	-2%[46.1 µM]	0%	-1%	3%
COc1ccc(-n2cnc3cc(C(=O)N4CCC5(CC4)OCCO5)ccc32)cc1	4%	.	23%	.	?	.
CCCCCC1CC(CC(=O)NC(=S)Nc2ccc([N+](=O)[O-])cc2)C(=O)O1 (stereo unspecified)	5%	8	-25%[46.1 µM]	-4%	10µM*	-8%
CC/C(=C(\c1ccc(O)cc1)c1ccc(OCCN(C)C)cc1)c1ccccc1	.	.	10µM*	.	.	.
CN(C)CCc1ccc(O)cc1	14%	.	.	.	5%	-10%
CCCc1[nH][nH]c(=O)c1C(c1ccc(Cl)cc1)C(C#N)C#N (stereo unspecified)	13%	1	15%[46.1 µM]	-13%	?	16µM*
O=C1NC(=O)N(Cc2ccco2)C(=O)/C1=C/c1ccc(-c2cccc([N+](=O)[O-])c2)o1	4%	.	?	-14%	7.1µM*	5µM*
CN1CCC[C@@H]1c1cccnc1.O=C(O)c1ccccc1O.O=C([OH2+])c1ccccc1O.O=C([OH2+])c1ccccc1O.O=C([OH2+])c1ccccc1O.[Mn]	-7%	.	.	-7%[11.4 µM]	?	?
